Compound activity deposited in PubChem BioAssay by several laboratories.
Hits are enriched below; roughly 1.5% of the tested compounds scored in any of these assays.
PP5 inh – inhibitors of human protein phosphatase 5 (PP5). P53041. purified PP5c, OMFP substrate fluorescence. inhibition, % at 6.7 µM. 0.18% of 320,000 active. AID 1987;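 active = inhibition above the campaign's mean inhibition across all tested compounds plus 3 SD, cut at about 9.5% in these data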;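 also: 0% = DMSO only and 100% = 100 µM cantharidin control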
Dyrk1A ADPGlo – Dyrk1A (rat) kinase inhibition; inhibition, % at 12.5 µM; AID 504441; 0.43% of 310,000 active; ADP-Glo luminescence, NFATc1 peptide; Q63470; in the data active = inhibition above about 50%;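 also: plate controls were vehicle with enzyme for no effect and no enzyme for full effect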
PP1 inh – counter-screen for PP5 inhibitors: inhibitors of human PP1-alpha; inhibition, % at 6.7 µM; purified PP1alpha, OMFP fluorescence; P62136; 0.9% of 320,000 active;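 active = inhibition above the mean inhibition of all tested compounds plus 3 SD, computed separately for each screening campaign, cut at about 15% in these data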
Target sequence (P62136 whole entry, looked up): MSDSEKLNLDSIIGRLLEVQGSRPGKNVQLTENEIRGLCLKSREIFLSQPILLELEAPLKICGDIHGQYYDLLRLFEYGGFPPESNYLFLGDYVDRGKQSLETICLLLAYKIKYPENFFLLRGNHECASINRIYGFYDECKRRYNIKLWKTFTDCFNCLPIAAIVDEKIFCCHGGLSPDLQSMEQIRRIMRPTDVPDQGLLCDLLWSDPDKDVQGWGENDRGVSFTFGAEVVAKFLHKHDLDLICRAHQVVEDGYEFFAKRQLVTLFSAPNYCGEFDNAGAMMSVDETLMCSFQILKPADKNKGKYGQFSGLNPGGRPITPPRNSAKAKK
STK33 kinase inh – inhibitors of human STK33 kinase; purified STK33, MBP phosphorylation, ADP-Glo luminescence; AID 2661; 0.073% of 320,000 active; Q9BYT3; inhibition, % at 10 µM;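 active = inhibition at or above 25%, using the most active replicate where run in duplicate; inactive = inhibition below 25%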
HIF activator – HIF pathway transcriptional activation; 0.32% of 300,000 active; AID 1910; U2OS HRE-luciferase reporter, luminescence; normalized: DMSO 0%, desferrioxamine 100%; activation, % at 7.5 µM (by protocol);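 active = mean activation of at least 10% of the iron chelator positive control signal, with at least half of replicates also reaching 10%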
PP1 confirm – human PP1 phosphatase inhibition, confirmation; shares compounds with PP1 inh; purified PP1alpha, OMFP substrate fluorescence; inhibition, % at 6.7 µM; 52% of 1,900 active;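 active = mean PP1 inhibition above a set limit taken from the earlier primary screen, cut at about 15% in these data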
PP5 counter – PP5 phosphatase inhibition, counter-screen for PP1 inhibitors; AID 2360; shares compounds with PP1 inh; inhibition, % at 6.7 µM; 4% of 1,900 active; purified PP5c, OMFP fluorescence;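 active = mean PP5 inhibition over triplicate wells above about 9.5% taken from the earlier PP1 screen, limit read from the data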
* = called active by the depositor; / = no result given.

SMILES | PP5 inh | Dyrk1A ADPGlo | PP1 inh | STK33 kinase inh | HIF activator | PP1 confirm | PP5 counter
COc1ccc(Br)cc1/C=N/N1C(=O)CSC1=S | 5 | 0 | 4 | 0 | 0 | / | /
Cc1cccc(NC(=O)/C(=C/c2cccc([N+](=O)[O-])c2)NC(=O)c2cccs2)c1 | -1 | 0 | 18* | -2 | 0 | 13 | 0
O=C(Nc1c(F)cc(F)cc1Br)c1cc(-c2ccc(O)cc2)on1 | 4 | 15 | -1 | 1 | 1 | / | /
CC(C)(C)c1ccc(C(=O)NCC(=O)OCC(=O)c2ccc3c(c2)-c2ccccc2C3)cc1 | 2 | -4 | 20* | -1 | 1 | 14 | 0
COc1cc(/C=C/C(=O)NCC2CCCCC2)cc(OC)c1OC | 0 | -2 | -7 | -1 | -1 | / | /
CC(NC(=O)c1ccccc1F)c1nnc(SCC(=O)NC2=NCCS2)n1C (stereo not drawn) | 0 | 6 | 4 | 1 | -1 | / | /
O=[N+]([O-])c1cccc(C(=Nc2ccccc2Cl)NO)c1 | 4 | 6 | 1 | -2 | 0 | / | /
COc1ccc(NC(=O)NNC(=O)COc2ccc3cc(Br)ccc3c2)cc1OC | 0 | -7 | 25* | 0 | -1 | 25* | -6
COc1ccc(C(=O)Nc2ccc(Cl)cc2C(=O)N2CCCC(C)C2)cc1 (stereo not drawn) | -1 | 3 | 60* | -1 | 0 | -1 | -1
CNC(=O)c1cc(-c2ccc(Cl)cc2)n(-c2ccccc2)n1 | 3 | -3 | -2 | 0 | -1 | / | /
O=[N+]([O-])c1ccc(Cl)cc1C=NNc1ccccn1 | / | -2 | / | / | / | / | /
O=C(Nc1nnc(-c2ccccc2)o1)c1nc2ccccc2s1 | -1 | 13 | 25* | 0 | 0 | 28* | -8
N#C/C(=C/c1ccc(-c2ccc(S(N)(=O)=O)cc2)o1)c1nc2ccccc2s1 | -2 | 1 | 20* | -3 | / | 22* | -7
COc1cc(C(=O)N/N=C2\CCS(=O)(=O)c3ccc(F)cc32)cc(OC)c1OC | 1 | -1 | -3 | -3 | 0 | / | /
COc1ccc(CCNC(=O)c2ccccc2NC(=O)C2=C(C)OCCS2)c(OC)c1 | 1 | / | 3 | -3 | 0 | / | /
Cc1ccc(/C=C/c2ccc3cccc(O)c3n2)s1 | 3 | 6 | 20* | -1 | 4 | 16* | 2
O=C(c1ccccc1)c1ccc(N2CCOCC2)cc1 | / | 8 | / | / | / | / | /
CN(CC(O)CON=C1c2ccccc2-c2ccccc21)S(=O)(=O)c1ccc(Br)cc1 (stereo not drawn) | 3 | 1 | 41* | / | -1 | -2 | -2
N#Cc1c(=O)c2nc(NCc3ccccc3)ncc2n2ccccc12 | 1 | 4 | 2 | 0 | 0 | / | /
Cc1cc(N2C(=O)C(O)=C(C(=O)c3ccco3)C2c2cccc(Oc3ccccc3)c2)no1 (stereo not drawn) | 0 | / | 25* | 0 | 0 | 26* | 2
COc1ccc(OC)c(NC(=O)CCC(=O)N(Cc2ccc(OC)c(OC)c2)c2nccs2)c1 | 3 | 0 | -1 | 0 | 0 | / | /
CCCCn1c(/C=N/Nc2nc3ccccc3[nH]2)nc2ccccc21 | 5 | -3 | 21* | 0 | 69* | 12 | -1
Cc1noc(C)c1COc1ccc(C(=O)OCC(=O)NC2CCCCC2C)cc1 (stereo not drawn) | 5 | -8 | 3 | -1 | / | / | /
CCOc1ccc(N(CC(=O)NC2CCCCC2)S(=O)(=O)c2ccccc2)cc1 | 2 | -3 | -5 | -2 | 0 | / | /
NC(=O)c1oc2ccccc2c1NC(=O)c1nc2ccccc2s1 | -3 | / | 25* | -1 | 3 | 16* | -6
SMILES | PP5 inh | Dyrk1A ADPGlo | PP1 inh | STK33 kinase inh | HIF activator | PP1 confirm | PP5 counter
CCOC(=O)c1cnc(-n2nc(C)cc2C)nc1NCCO | 0 | 2 | 0 | 0 | 0 | / | /
CCOC(=O)Cc1cc(=O)n2[nH]c(-c3ccccc3)c(-c3ccccc3)c2n1 | 4 | -6 | 39* | 0 | 0 | 40* | -1
CCCCCC(=O)Nc1nc(C)c(-c2csc(Nc3ccc(Cl)cc3)n2)s1 | 3 | 5 | 1 | -2 | -3 | / | /
c1ccc(N(c2ccccc2)c2nc(-n3ccnc3)nc(-n3ccnc3)n2)cc1 | 1 | -3 | 50* | 0 | 1 | 50* | 0
O=C(N/N=C/c1ccc(O)c(O)c1O)/C(=C/c1ccc([N+](=O)[O-])cc1)NC(=O)c1ccccc1 | 2 | -2 | 32* | 0 | 10* | 36* | -2
CCc1ccc(NC(=O)CN(c2ccc(OC)cc2)S(=O)(=O)c2c(C)nn(C)c2C)cc1 | 3 | -4 | 1 | -2 | -1 | / | /
CNC(=O)c1cc(S(=O)(=O)N2CC(C)OC(C)C2)ccc1N1CCOCC1 (stereo not drawn) | / | 6 | / | / | 0 | / | /
O=C(O)c1ccc(N/N=C/c2ccc(OC(=O)c3cccc(Cl)c3)cc2)cc1 | 1 | -3 | 52* | -2 | -4 | 14 | -1
COc1cccc(/C=C/c2ccc3cccc(O)c3n2)c1OC | 0 | -6 | 20* | -1 | 7 | 17* | -4
COC(=O)c1ccc(C2C(C(=O)c3ccco3)=C(O)C(=O)N2c2cc(C)on2)cc1 (stereo not drawn) | -1 | -3 | 7 | 0 | 0 | / | /
CC(=O)NCCC(=O)NCc1ccc(F)cc1 | -1 | -5 | 19* | 0 | -19 | -6 | -7
Cc1onc(-c2ccccc2)c1C(=O)Nc1ccc(S(=O)(=O)Nc2nccs2)cc1 | 4 | -7 | 0 | 0 | 0 | / | /
Cc1cc(N2C(=O)C(O)=C(C(=O)c3cc4ccccc4o3)C2c2ccc([N+](=O)[O-])cc2)no1 (stereo not drawn) | 2 | / | 30* | 1 | 0 | 16* | -3
CC(C)(C)C(=O)Nc1scc(-c2ccc(-c3ccccc3)cc2)c1C(=O)O | -6 | -4 | 18* | 0 | 0 | 8 | 1
Cc1cccc(NC(=O)CN2C(=O)N/C(=C/c3ccc(C)s3)C2=O)c1 | 1 | -4 | 21* | -1 | 1 | 6 | -6
CCOc1cc(/C=C2\SC(=O)N(c3ccc(O)cc3)C2=O)ccc1O | 1 | 5 | -1 | -1 | 0 | / | /
O=C1Nc2ccccc2C1=Nc1ccc(F)cc1 | -1 | 1 | 0 | 0 | 0 | / | /
CCOC(=O)c1c(NC(=O)COc2ccccc2C#N)sc2c1CC(C)(C)NC2(C)C | 4 | -5 | 3 | -3 | 1 | / | /
CCC(=O)NC(c1cc(Cl)c2cccnc2c1O)C1CC1 (stereo not drawn) | -1 | -3 | 0 | -2 | / | / | /
O=C(Cc1ccccc1)N/N=C/c1ccccc1OCc1ccc(Cl)cc1 | 3 | 4 | 21* | -1 | 1 | -1 | 2
CCc1cccc(C)c1NC(=O)CSc1nc(-c2ccccc2F)nc2nc[nH]c12 | -1 | -1 | 24* | -2 | 0 | 16* | -4
O=S(=O)(c1ccc(Cl)cc1)N1CCN(Cc2ccc(O)c3ncccc23)CC1 | 3 | -2 | 18* | -2 | 4 | 24* | -2
CCC1=NN=C(c2ccc(F)cc2)C(c2c[nH]c3ccccc23)N1O (stereo not drawn) | 3 | -4 | 22* | 0 | 3 | -4 | -2
Cc1ccc(C(=O)Nc2scc(-c3ccccc3)c2C(=O)O)cc1 | 0 | -9 | 0 | 1 | 2 | / | /
